Reference: PubChem BioAssay (NCI)
About 83,000 compounds went through this panel and 20% of them were active in at least one assay; those are over-represented in the sample as a whole.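 Step 1: grow cells in 96-well plates. Step 2: add test compound at a single concentration. Step 3: incubate 48 h. Step 4: record percent growth.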 Unmarked numbers belong to inactive results. Calls of active or inactive are those of the source. *1 amine or outer side, *2 acyl side, *3 side chain or, on linkers, in order; H or OH if unused. Where a SMILES comes first, the peptide text is derived from it. Bridges are numbered along the chain shown (N, C = ends). Roman numbers before positions name the chains, in order. [ ]: non-standard residue; d: D form. Actinocin(1to9) = Cc1c2oc3c(C)ccc(C(=O)[*:2])c3nc-2c(C(=O)[*:1])c(N)c1=O; NMeV = CN[CH](C(=O)O)C(C)C; Sar = CNCC(=O)O

These compounds were tested on ACHN renal (assay: NCI-60 one-dose screen, 48 h (100 = growth as untreated, 0 = no growth, -100 = all killed)). Settings: 10 µM unless noted.
Procedure: Growth inhibition of the ACHN human tumor cell line is measured as a screen for anti-cancer activity. Cells are grown in 96 well plates and exposed to the test compound for 48 hours. Compounds are tested at a single concentration, which is 10^-5 M for most compounds. The reported endpoint is percent growth (GI% or GIPRCNT), where numbers from 0 - 100% represent growth inhibition, and numbers from -100% - 0 represent cell death. For example, a value of 40 represents 60% growth inhibition. A value of 0 means no net growth occurred over the course of the experiment. A value of -40 indicates 40% of cells at the beginning of the experiment died by the end of the experiment. A value of -100 means all cells are dead at the end of the experiment.
NCI-60 Human Tumor Cell Lines Screen was performed using the standard one-dose NCI protocol, which is described in more detail at https://dtp.cancer.gov/discovery_development/nci-60/default.htm.
Compounds with GIPRCNT values below 10 were considered active. Activity score was based on GIPRCNT using the following formula: […]
Score is 0 for GIPRCNT values of 100 or above, 50 for GIPRCNT values of 0, and 100 for GIPRCNT values of -100.

SMILES	growth
Fc1ccc(NCCS)cc1	105%
CN1CSC(=S)N(Cc2ccccc2)C1	102%
O=C1/C(=C/c2ccccn2)CCc2ccccc21	104%
O=[N+]([O-])c1ccc(C(Br)c2ccc([N+](=O)[O-])cc2)cc1	98.3%
COc1ccc2c(c1OC)OCC(CN(C)C)C2=O (stereo not given)	54.2%
O=C1C=CC(=O)N1c1ccc(O)cc1	94.3%
CN(C)CCN(C)CC(C)(C)C(=O)/C=C/c1ccc(Cl)c(Cl)c1	-100% [100 µM] (active)
Cc1oc2c(C)c3oc(=O)cc(C)c3cc2c1CCl	78.3%
N#CC(=C1SCS1)[N+](=O)[O-]	24.5%
O=C(/C=C/c1ccccc1)c1ccccc1O	87%
COc1cc(-c2ccc(-[n+]3nc(-c4ccc([N+](=O)[O-])cc4)nn3-c3ccc([N+](=O)[O-])cc3)c(OC)c2)ccc1-[n+]1nc(-c2ccc([N+](=O)[O-])cc2)nn1-c1ccc([N+](=O)[O-])cc1	9.61% (active)
OC(c1cc2ccc(C(F)(F)F)cc2c2cc(C(F)(F)F)ccc12)C1CCCCN1 (stereo not given)	-94.1% (active)
NC(=S)N/N=C\c1nccc2c(C(F)(F)F)cccc12	6.72% (active)
COc1cccc2c1C(=O)c1c(O)c3c(c(O)c1C2=O)C[C@@](O)(C(=O)CO)C[C@@H]3OC1CC(OC(C)=O)C(OC(C)=O)C(C)O1 (stereo not given in full)	-92.2% (active)
CCC(C)C1NC(=O)C(NC(=O)c2c3nc4c(C(=O)NC5C(=O)NC(C(C)CC)C(=O)N6CCCC6C(=O)N(C)CC(=O)N(C)C(C(C)C)C(=O)OC5C)ccc(C)c4oc-3c(C)c(=O)c2N)C(C)OC(=O)C(C(C)C)N(C)C(=O)CN(C)C(=O)C2CCCN2C1=O (stereo not given) (I: TIP[Sar][NMeV] / II: TIP[Sar][NMeV]; ester I:1-I:C, II:1-II:C; linker I:N-II:N via Actinocin(1to9); configuration not given here)	-4.88% (active)
O/N=C1\c2ccccc2-c2ccc(F)cc21	87.1%
Cc1ccccc1NC(=O)Cc1csc2[n+]1C(=O)/C(=C/c1ccc([N+](=O)[O-])cc1)S2	90.4%
Oc1ccc2ccccc2c1N=Nc1nccs1	10.3%
CN(C)c1ccc(/C=C/c2cc[n+](C)c(/C=C/c3ccc(N(C)C)cc3)c2)cc1	14.6%
O=[N+]([O-])c1ccc(N2CCN(Cc3ccccc3)CC2)c2c1no[n+]2[O-]	-91.6% (active)

SMILES	growth
CCN(CC)CC(O)CNc1ccc(NCC2CO2)c2c1C(=O)c1ccccc1C2=O (stereo not given)	-55.1% (active)
NCCCN(CCCN)CCCNCc1c2ccccc2c(CNCCCN(CCCN)CCCN)c2ccccc12	100%
O=C/C=C/c1ccc([N+](=O)[O-])cc1	112%
CC1=CC(=NC(=O)CBr)C=C/C1=N\S(=O)(=O)c1ccccc1	46.9%
CC(=O)c1ccc2c(c1)CCc1ccccc1-2	108%
S=C1SCN(Cc2cccs2)CN1Cc1cccs1	105%
CCN1/C(=C/C(C)=C/c2sc3ccc4ccccc4c3[n+]2CC)Sc2ccc3ccccc3c21	-97.2% (active)
O=Nc1ccc2ccccc2c1O	69.1%
CC(C)(C)c1ccc(O)c(-c2ccccc2)c1	102%
O=C(NNc1ccccc1)OCc1ccccc1	50.2%
CCCCCCCCCCCCN1C(C)=CS/C1=C\C=C\c1scc(C)[n+]1CCCCCCCCCCCC	38.6%
COc1cc(NCc2ccc3nc(N)nc(N)c3c2C)cc(OC)c1OC (tested in a mixture with another compound)	23.8%
N#CCc1cccc2ccccc12	103%
Cc1cc(=O)oc2cc(O)cc(O)c12	102%
CCc1oc2ccccc2c1C(=O)c1cc(Br)c(O)c(Br)c1	84.2%
CC(=O)N1CC(=O)NC1=S	103%
O=C(O)c1cccc2cccc(-c3c4ccc(=O)c(O)c-4oc4c(O)c(O)ccc34)c12	92.3%
COC(=O)[C@]1(C)CCC[C@]2(C)c3ccc(C(C)C)cc3C(=O)[C@@H](Br)[C@@H]12	92.6%
Cc1cc(I)nc2ccccc12	107%
CCC(C)C(N)C(=O)NC(CC(N)=O)C(=O)NC(CC(C)C)C(=O)NC(CCCCN)C(=O)NC(C)C(=O)NC(CC(C)C)C(=O)NC(C)C(=O)NC(C)C(=O)NC(CC(C)C)C(=O)NC(C)C(=O)NC(CCCCN)C(=O)NC(CCCCN)C(=O)NC(C(=O)NC(CC(C)C)C(N)=O)C(C)CC (stereo not given)	87.3%
